Compounds with a hit are over-represented: about 6.2% of the library has one in this group of screens.
ATXN2 expr inh: Primary qHTS for Inhibitors of ATXN expression. HEK-293 ATXN2-luciferase reporter, luminescence, 24 h. Potency, µM (highest dose often 57 µM), for the others: at the highest dose activity change, negative = inhibition, hits mostly inhibitors. actives 0.72% (n = 360,000). AID 1745845, 2022; also: % is scaled to controls: 0 for no effect and ±100 for the full control effect; nearly all actives have a fitted effect of over 55% in size
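qHTS (up to 57 uM final) was run with 24 h compound exposure of reporter cells at 37 °C. Each well was multiplexed: SteadyGlo luminescence measured ATXN2-luciferase expression after a fluorogenic Gly-Phe-AFC viability readout (25 uM final).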
HT1080 IDH1KD tx: qHTS for induction of synthetic lethality in tumor cells producing 2HG: qHTS for the HT-1080-IDH1KD cell line. HT-1080 IDH1 knockdown viability, ATP luminescence, 48 h. Potency, µM (titrated, usually from 46.1 µM), for inactives: top-dose activity, negative = toxicity, hits mostly cytotoxic. actives 2% (n = 360,000);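 also: 0% = DMSO wells and -100% = cell-free medium wells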
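Viability of IDH1-knockdown HT-1080 fibrosarcoma cells was assessed by CellTiter-Glo after 48 h at 37 °C with titrated compound; concentration-effect curves were classified by fit quality and response size.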
KB-3-1 tox: qHTS assay for MDR1-selective chemotherapeutics: Primary screen using the parental adenocarcinoma cell KB-3-1; KB-3-1 viability, CellTiter-Glo ATP luminescence, 72 h; Potency, µM (doses to about 46.1 µM), most hits filed as cytotoxic; actives 1.4% (n = 400,000); also: % is scaled to controls: 0 for no effect and ±100 for the full control effect; nearly all actives have a fitted effect of over 60% in size
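KB-3-1 parental drug-naive adenocarcinoma cells in DMEM/10% FBS, incubated 72 h at 37 C with pin-transferred compounds across a concentration series. Viability by CellTiter-Glo luminescence; concentration-response curves fitted after normalization.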
HT1080NT lethal: qHTS for induction of synthetic lethality in tumor cells producing 2HG: qHTS for the HT-1080-NT fibrosarcoma cell line; HT-1080-NT fibrosarcoma viability, CellTiter-Glo ATP luminescence, 48 h; Potency, µM (highest dose often 46.1 µM), for the others: top-dose activity, negative = less viability, usual class: cytotoxic; actives 1.6% (n = 360,000); AID 686970, 2013;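 also: NT is the 2HG producing partner of a matched IDH1 knockdown line; 0% = DMSO-treated cells and -100% = media-only wells without cells; nearly all actives have a fitted effect of over 55% in size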
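Luminescent CellTiter-Glo readout after 48 hours of compound exposure at 37 degrees C defined viability of HT-1080-NT cells. Activity was normalized to DMSO wells and cell-free media wells; concentration-response curves were fitted and assigned curve classes.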
ATXN viability: Viability Counterscreen for Primary qHTS for Inhibitors of ATXN expression | S2 cells (HEK-293 line with an ATXN2-luciferase reporter) viability, CellTiter-Fluor protease fluorescence, 24 h | Potency, µM (doses to about 56.7 µM), usual class: cytotoxic | actives 0.49% (n = 400,000) | AID 651635, 2014; also: nearly all actives have a fitted effect of over 40% in size
KB-V1 MDR tox: qHTS assay for MDR1-selective chemotherapeutics: Primary screen using the drug-selected MDR subline cells KB-V1 | KB-V1 MDR cells viability, CellTiter-Glo, 72 h | Potency, µM (highest dose often 46.1 µM), hits mostly cytotoxic | actives 3.4% (n = 400,000); also: % is scaled to controls: 0 for no effect and ±100 for the full control effect; nearly all actives have a fitted effect of over 60% in size
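KB-V1, DMEM (no phenol red) + 10% FBS; cpd pin-transferred, titration series; 72 h, 37 degrees C; CellTiter-Glo, luminescence. Data normalized, curve-fit.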
* marks the source's active call; other numbers are inactive results; i = inactive; u = inconclusive; x = not tested or not shown; ! = a repeat was not active; [ ] = remark or other dose. Calls follow the shape of the dose curve; as a rule, active = well fitted curve in the direction sought with a large enough effect; inconclusive = small, poorly fitted or top-dose-only effect, or another doubt; inactive = no such curve, though single readings can be large; an effect the other way counts as inactive or inconclusive. Potency is read from the fitted curve at half-maximal effect.

SMILES	ATXN2 expr inh	HT1080 IDH1KD tx	KB-3-1 tox	HT1080NT lethal	ATXN viability	KB-V1 MDR tox
COc1cccc(N2CCN(C(=O)C3CCCN(S(=O)(=O)c4ccc5c(c4)oc(=O)n5C)C3)CC2)c1 (stereo not drawn)	-13.7%	-5.1%	11.6µM*!	12.2%	i	i
C[C@H](N)C(=O)c1ccccc1	8.9%[116 µM]	x	x	x	i	x
COc1cc(NS(=O)(=O)c2ccc3c(c2)oc(=O)n3C)cc(OC)c1OC	u	u	7.31µM*	u	u	u
C=C[C@]12CN(C)[C@H]3C1[C@@]1(C(=O)Nc4ccccc41)[C@H]1C[C@H]2[C@H]3CO1	x	x	x	x	i	x
CCOC(=O)c1sc(/N=C/c2c(O)n(-c3ccccc3)c(=O)[nH]c2=O)c(C#N)c1C	6.3%	8.9%	u	19.1%	u	11.6µM*
O=[N+]([O-])c1ccc(N2CCNCC2)cc1NCc1ccco1	-6.3%	2.0%	i	5.8%	i	i
CC(C)(C)NC[C@H](O)c1ccc(O)cc1Cl	14.0%	x	x	x	u	x
CCCCc1ccc(NC(=O)c2cccn(Cc3ccc(Cl)cc3)c2=O)cc1	-12.1%	x	u	x	i	i
O=S(=O)(CC1CS1)c1ccc(Oc2ccccc2)cc1 (stereo not drawn)	-7.2%	x	x	x	x	x
CCC(CC)COC(=O)C(C#N)c1nc2ccccc2nc1N1CCN(CC)CC1 (stereo not drawn)	u	u	u	u	28.2µM*	u
C[CH2][Hg][S]c1ccccc1C(=O)O	6.31µM*	3.26µM*	5.17µM*	2.31µM*	4.47µM*	20.6µM*
O=C1NCN(c2ccccc2)C12CCN(C(c1cccs1)c1nnnn1C1CCCC1)CC2 (stereo not drawn)	u	-17.4%	i	-12.8%	u	i
CC[n+]1c(-c2ccccc2)c2cc(N)ccc2c2ccc(N)cc21	7.08µM*!	16.4µM*	u	u	u	u
CC(C)CCn1c(N)c(C(=O)OCC2CCCO2)c2nc3ccccc3nc21 (stereo not drawn)	-7.9%	20.6µM*	i	u	i	u
Cc1cccn2c(=O)c3cc(C(=O)N4CCC5(CC4)OCCO5)n(C)c3nc12	-8.6%	13µM*	3.26µM*	16.4µM*	i	3.66µM*
CCOP(=O)(CCP(=O)(OCC)OCC)OCC.C[CH2][Sn]([Cl])([Cl])[CH2]C	18.9µM*	4.61µM*	u	u	u	u
O=Nc1c(O)c2ccccc2c2ccccc12	7.94µM*	2.91µM*	4.61µM*	6.51µM*	15.8µM*	16.4µM*
CCCCC1(CCCC)C(=O)NC(=Nc2cccc(C)c2)NC1=O	u	18.4µM*	u	u	i	u
Cc1ccc(CN2CCCC(C(=O)c3cccc(C(F)(F)F)c3)C2)o1 (stereo not drawn)	-18.7%	-12.1%	i	-16.3%	x	u
Nc1nc(N)nc(NC2CC2)n1	1.3%	x	x	x	i	x
C[C@H]1CCC/C=C/[C@@H]2C[C@H](O)C[C@H]2[C@H](O)/C=C/C(=O)O1	u	0.0065µM*	0.0651µM*	0.411µM*	i	0.581µM*
COc1ccccc1CCNC1C2CC3CC(C2)CC1C3 (stereo not drawn)	-11.2%	-11.0%	i	-15.8%	i	14.6µM*
CCOC(=O)C1(c2ccccc2)CCCN(C)CC1 (stereo not drawn)	x	x	x	x	i	x
CC(C)n1cc(C(=O)N(CC(=O)NC2CCCC2)Cc2ccccc2)cn1	0.4%	1.2%	i	4.7%	i	13µM*
COc1cc2nc(N3CCCN(C)CC3)nc(N(C)C3CCN(C)CC3)c2cc1OC	x	x	i	x	x	i
SMILES	ATXN2 expr inh	HT1080 IDH1KD tx	KB-3-1 tox	HT1080NT lethal	ATXN viability	KB-V1 MDR tox
O=S1(=O)N(Cc2ccccc2)CCCN1Cc1ccc(F)cc1Cl	x	x	i	x	x	i
CCCCn1c(O)c(/C=C2/C=CC=N2)c(=O)[nH]c1=O	4.0%	u	i	14.6µM*	u	i
O=C(CCl)Nc1sccc1C(=O)c1ccccc1	-31.9%	u	i	10.3µM*	u	u
Nc1ncnc2c1ncn2[C@@H]1O[C@H](COP(=O)(O)OP(=O)(O)OP(=O)(O)O)[C@@H](O)[C@H]1O	19.0%	u	i	u	i	i
On1ccccc1=S	0.282µM*	0.326µM*	i	0.0411µM*	0.316µM*	u
S=C=Nc1cccc(C2(N3CCCCC3)CCCCC2)c1	-38.6%	18.4µM*	i	23.1µM*	u	i
CC(=O)[O][Hg][c]1ccccc1	4.47µM*	x	x	x	4.47µM*	x
CCCCCN1C(=O)c2ccccc2[C@@]2(C(=O)OCC)Cc3cc(OC)ccc3[C@@H]12	u	11.6µM*	5.8µM*	14.6µM*	12.6µM*	u
COc1ccc(CN2CCN(Cc3ccccc3)CC2)c(OC)c1	-11.9%	-22.6%	i	-14.7%	i	23.1µM*
O=C1NC(=O)N(c2ccccc2)C(=O)/C1=C/c1ccc(Sc2ccccc2)o1	25.1µM*	u	i	u	u	i
COc1ccc(C(=O)NCCn2cc(SC(C)c3ccccc3)c3ccccc32)cc1OC (stereo not drawn)	u	x	i	x	u	i
O=C(c1c[nH]cc1-c1ccccc1)c1cccc2ccccc12	0.3%	14.6µM*	i	23.1µM*	i	i
CCCCc1nc2ccccc2c(=O)n1-c1cccc(OC)c1	-13.2%	x	i	x	u	i
COc1ccccc1N(CC(=O)NC1CCCC1)C(=O)c1cnn(C(C)C)c1	4.6%	17.5%	i	24.4%	i	i
N#CC(C#N)=NNc1ccc([N+](=O)[O-])cc1	0.0%	16.4µM*	i	20.6µM*	14.1µM*	i
Cn1c(=O)oc2cc(S(=O)(=O)N3CCCc4ccccc43)ccc21	-19.6%	8.2µM*	u	6.51µM*	i	i
O=C(c1ccc2c(c1)N(Cc1c(F)cccc1Cl)C(=O)c1ccccc1S2)N1CCC2(CC1)OCCO2	-37.2%	x	i	x	i	i
Cc1cc(C)nc(N2CCCC(C(=O)Nc3nc4ccc(S(C)(=O)=O)cc4s3)C2)n1 (stereo not drawn)	-7.7%	u	u	-25.4%	i	u

Screening results deposited in PubChem by National Center for Advancing Translational Sciences (NCATS).
